From PubChem BioAssay AID1159580 (chemical genetic matrix, 2015)
About 2,000 (36%) of roughly 5,500 compounds were called active. About 18% were inconclusive and are not listed. Cut-off read from the data, not from the text of the source: active = normalized growth mostly below about 0.91 (no sharp cut-off); inconclusive = no clear call, values can overlap the other calls; inactive = mostly above about 0.92. This is one part of the list.

Experiment: chemical genetic growth profiling, strain panel (AID 1159580);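 note: tested at 20 µM; growth read once vehicle control cultures reached saturation at 30 °C; 1 = growth at the plate median or of vehicle wells; lower values mean less growth of the strain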
Details: S. cerevisiae deletion strains, growth OD

Measured: normalized growth

CCN(CC)C(=O)N[C@@H]1C=C2c3cccc4[nH]cc(c34)C[C@H]2N(C)C1
inactive: locus YAL040C, strain CLN3, hits give low values 1.08 | locus YCL061C, strain MRC1 (second series), hits give low values 1 | locus YDR363W, strain ESC2, hits give low values 0.989 | locus YER002W, strain NOP16, hits give low values 1 | locus YGR078C, strain PAC10, hits give low values 0.985 | locus YJR075W, strain HOC1, hits give low values 0.983 | locus YMR263W, strain SAP30, hits give low values 0.991 | locus YNL153C, strain GIM3, hits give low values 1.02 | locus YNL175C, strain NOP13, hits give low values 1.01 | locus YNL197C, strain WHI3, hits give low values 1 | locus YNL224C, strain SQS1, hits give low values 0.997 | locus YNL322C, strain KRE1, hits give low values 0.997 | locus YOR083W, strain WHI5 (second series), hits give low values 0.992
